Our source for the Potency, activity, negative = cytotoxicity and activation values is PubChem BioAssay (Tox21).

Molecules are shown by their SMILES. Results filed as inconclusive are left out. Unmarked numbers belong to inactive results. Active and inactive are the calls of the source. Unless noted, calls follow the shape of the full dose curve.

The nature of assay [1]: qHTS assay to identify small molecule agonists of the peroxisome proliferator-activated receptor delta (PPARd) signaling pathway - cell viability counter screen (AID 743211; active = well fitted curve in the direction sought with a large enough effect in the repeat runs; an effect the other way counts as inactive or inconclusive; also: % is scaled to controls: 0 for no effect and ±100 for the full control effect; nearly all actives have a fitted effect of over 55% in size). A digest of the protocol:
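Tox21 library compounds, delivered in DMSO, were incubated 17 h with PPARd-bla HEK293H cells; cytotoxicity was taken from CellTiter-Glo luminescence read 30 min after reagent addition.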

Assay [2] concerns the target Peroxisome proliferator-activated receptor delta (Homo sapiens) (UniProt Q03181). The assay is described as follows: qHTS assay to identify small molecule agonists of the peroxisome proliferator-activated receptor delta (PPARd) signaling pathway (AID 743212). Also: % is scaled to controls: 0 for no effect and ±100 for the full control effect. In short, it runs like this:
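Cells expressing a UAS-driven beta-lactamase reporter (PPARd-bla HEK293H) were given test compounds after a 5 h settle and kept at 37 C. Reporter activity was then measured as FRET fluorescence using LiveBLAzer B/G substrate.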

The nature of assay [3]: qHTS assay to identify small molecule antagonists of the peroxisome proliferator-activated receptor delta (PPARd) signaling pathway - cell viability counter screen (AID 743213; active = well fitted curve in the direction sought with a large enough effect in the repeat runs; an effect the other way counts as inactive or inconclusive; also: % is scaled to controls: 0 for no effect and ±100 for the full control effect; nearly all actives have a fitted effect of over 50% in size). In short, it runs like this:
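Agonist-stimulated (L165041, 300 nM final) HEK293H PPARd UAS-bla cells are exposed to compounds for 17 h at 37 C, and ATP-based luminescence (CellTiter-Glo) from the same wells reports cytotoxicity.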

Assay [4] has as its target Bile acid receptor (Homo sapiens) (UniProt Q96RI1). The assay is described as follows: qHTS assay to identify small molecule antagonists of the farnesoid-X-receptor (FXR) signaling pathway (AID 743217; active = well fitted inhibition curve with a large enough effect in the signal ratio in the repeat runs, not every such curve was filed as active; the % refers to the signal ratio; also: potency is read from the fitted curve at half-maximal effect). A digest of the protocol:
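Cells carrying a UAS-driven beta-lactamase reporter (GeneBLAzer FXR-UAS-bla HEK 293T) were plated and rested 5 h at 37 °C. Compounds in DMSO were added alongside chenodeoxycholic acid agonist at 50 uM final and left 16 h at 37 °C before FRET substrate readout.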

Assay [5] can be described thus: qHTS assay to identify small molecule agonists of the farnesoid-X-receptor (FXR) signaling pathway - cell viability counter screen (AID 743218; active = well fitted curve in the direction sought with a large enough effect in the repeat runs; an effect the other way counts as inactive or inconclusive; also: % is scaled to controls: 0 for no effect and ±100 for the full control effect; nearly all actives have a fitted effect of over 45% in size). In short, it runs like this: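 Cells were seeded, left 5 h at 37 C and 5% CO2, then dosed with compound in DMSO for 16 h. After the beta-lactamase FRET read, CellTiter-Glo was added and luminescence measured 30 min later.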

Assay [6] has as its target Bile acid receptor (Homo sapiens) (UniProt Q96RI1). The assay is described as follows: qHTS assay to identify small molecule agonists of the farnesoid-X-receptor (FXR) signaling pathway (AID 743220; active = well fitted activation curve with a large enough effect in the signal ratio in the repeat runs, not every such curve was filed as active; the % refers to the signal ratio; also: % is scaled to controls: 0 for no effect and ±100 for the full control effect). In short, it runs like this: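 FXR-UAS-bla HEK 293T cells carrying a UAS-driven beta-lactamase reporter were plated for 5 h at 37C/5% CO2, then exposed to DMSO-dissolved Tox21 10K compounds for 16 h at 37C. A LiveBLAzer B/G FRET substrate was loaded for 2 h at room temperature before fluorescence reading.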

Assay [7] is described as follows: qHTS assay to identify small molecule antagonists of the farnesoid-X-receptor (FXR) signaling pathway - cell viability counter screen (AID 743221; active = well fitted cell-killing curve with a large enough effect in the repeat runs, not every such curve was filed as active; also: % is scaled to controls: 0 for no effect and ±100 for the full control effect; nearly all actives have a fitted effect of over 50% in size). In short, it runs like this:
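Cytotoxicity is taken from ATP luminescence (CellTiter-Glo, 30 min, room temperature) in FXR-bla HEK 293T cells previously incubated 16 h at 37 C with compound and chenodeoxycholic acid at 50 uM final.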

Assay [8] is described as follows: qHTS assay to identify small molecule antagonists of the vitamin D receptor (VDR) signaling pathway - cell viability counter screen (AID 743225; active = well fitted curve in the direction sought with a large enough effect in the repeat runs; an effect the other way counts as inactive or inconclusive; also: nearly all actives have a fitted effect of over 50% in size; also: potency is read from the fitted curve at half-maximal effect). In short, it runs like this:
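Same-well multiplex: following 16 h treatment of HEK 293T cells carrying a UAS-driven beta-lactamase reporter with compound and agonist (3 nM final), and a 2 h FRET substrate step, CellTiter-Glo was added and luminescence read after 30 min.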

Assay [9] can be described thus: qHTS assay to identify small molecule agonists of the NFkB signaling pathway - cell viability counter screen (AID 1159515). Also: nearly all actives have a fitted effect of over 55% in size. Also: potency is read from the fitted curve at half-maximal effect. In short, it runs like this: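 Cells are seeded (2,000 NFkB-bla ME-180 per well), rested overnight, and dosed with DMSO-dissolved compounds for 5 hr at 37 C. Viability is then read by CellTiter-Glo luminescence after 30 min at room temperature.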

A short description of assay [10]: qHTS assay to identify small molecule agonists of the endoplasmic reticulum stress response signaling pathway - cell viability counter screen (AID 1159517). Also: nearly all actives have a fitted effect of over 50% in size. Also: potency is read from the fitted curve at half-maximal effect. In short, it runs like this:
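Cpd-treated ESRE-bla HeLa (5 hr, 37 C) → LiveBLAzer 2 hr RT → CellTiter-Glo 30 min RT → luminescence.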

Assay [11] is described as follows: qHTS assay to identify small molecule antagonists of the retinoid-related orphan receptor gamma (ROR-gamma) signaling pathway - cell viability counter screen (AID 1159520; active = well fitted curve in the direction sought with a large enough effect in the repeat runs; an effect the other way counts as inactive or inconclusive). A digest of the protocol: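 Tet-on ROR gamma CHO cells (1,000/well) were plated 4 hr, given compounds in DMSO for 2 hr at 37 C, then induced with 1 uM final doxycycline for 16 hr. Viability was read as ATP by CellTiter-Glo luminescence after 30 min.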

In assay [12] the target is Nuclear receptor ROR-gamma (Homo sapiens) (UniProt P51449). The assay is described as follows: qHTS assay to identify small molecule antagonists of the retinoid-related orphan receptor gamma (ROR-gamma) signaling pathway (AID 1159521; active = well fitted curve in the direction sought with a large enough effect in the repeat runs; an effect the other way counts as inactive or inconclusive; also: nearly all actives have a fitted effect of over 50% in size; also: potency is read from the fitted curve at half-maximal effect). A digest of the protocol:
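Inducible-expression reporter assay: doxycycline (1 uM final) switched on RORγ in CHO cells bearing a ROR response element-luciferase construct, with test compounds present from 2 h beforehand. Decreased luminescence after 16 h defined antagonist activity.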

Assay [13] in a line: qHTS assay to identify small molecule agonists of the AP-1 signaling pathway - cell viability counter screen (AID 1159525). Also: nearly all actives have a fitted effect of over 55% in size. Also: potency is read from the fitted curve at half-maximal effect. In short, it runs like this:
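Each titration point was normalised to DMSO and tetra n-octyl ammonium bromide controls. The read was Cell Titer Glo luminescence after 30 min at RT, following 5 h compound exposure of ME-180 AP-1-bla cells at 37 °C.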

Assay [14] is described as follows: qHTS assay to identify small molecule agonists of the AP-1 signaling pathway (AID 1159526). Also: % is scaled to controls: 0 for no effect and ±100 for the full control effect.
In assay [15] the target is Retinoic acid receptor RXR-alpha (Homo sapiens) (UniProt P19793). Put plainly: qHTS assay to identify small molecule agonists of the RXR signaling pathway (AID 1159527). Also: nearly all actives have a fitted effect of over 35% in size. Also: potency is read from the fitted curve at half-maximal effect. In short, it runs like this:
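Compounds in DMSO were added to RXR-alpha-UAS-bla HEK 293T cells kept in 2% charcoal-stripped serum, and incubated 16 hr at 37 C with 5% CO2. Reporter signal came from a 2 hr B/G FRET substrate step.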

The target of assay [16] is Peroxisome proliferator-activated receptor delta (Homo sapiens) (UniProt Q03181). Put plainly: qHTS assay to identify small molecule antagonists of the peroxisome proliferator-activated receptor delta (PPARd) signaling pathway (AID 743215; active = well fitted inhibition curve with a large enough effect in the signal ratio in the repeat runs, not every such curve was filed as active; the % refers to the signal ratio; also: series mostly up to about 62 µM; % is scaled to controls: 0 for no effect and ±100 for the full control effect). A digest of the protocol:
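Cells: HEK293H with a UAS-driven beta-lactamase reporter responsive to PPARd. Compounds were co-added with L165041 (300 nM, final) and incubated 17 h at 37 C before a 2 h room-temperature FRET substrate step and fluorescence reading.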

Assay [17] deals with Vitamin D3 receptor (Homo sapiens) (UniProt P11473). Put plainly: qHTS assay to identify small molecule antagonists of the vitamin D receptor (VDR) signaling pathway (AID 743223; active = well fitted inhibition curve with a large enough effect in the signal ratio in the repeat runs, not every such curve was filed as active; the % refers to the signal ratio; also: % is scaled to controls: 0 for no effect and ±100 for the full control effect). A digest of the protocol: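 Quantitative HTS in VDR-bla reporter cells stimulated with 1alpha,25-dihydroxyvitamin D3, 3 nM final. Compound exposure 16 h, 37C, 5% CO2. Read-out: beta-lactamase FRET substrate fluorescence, 2 h RT.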
Vitamin D3 receptor (Homo sapiens), sequence (P11473 whole entry, looked up): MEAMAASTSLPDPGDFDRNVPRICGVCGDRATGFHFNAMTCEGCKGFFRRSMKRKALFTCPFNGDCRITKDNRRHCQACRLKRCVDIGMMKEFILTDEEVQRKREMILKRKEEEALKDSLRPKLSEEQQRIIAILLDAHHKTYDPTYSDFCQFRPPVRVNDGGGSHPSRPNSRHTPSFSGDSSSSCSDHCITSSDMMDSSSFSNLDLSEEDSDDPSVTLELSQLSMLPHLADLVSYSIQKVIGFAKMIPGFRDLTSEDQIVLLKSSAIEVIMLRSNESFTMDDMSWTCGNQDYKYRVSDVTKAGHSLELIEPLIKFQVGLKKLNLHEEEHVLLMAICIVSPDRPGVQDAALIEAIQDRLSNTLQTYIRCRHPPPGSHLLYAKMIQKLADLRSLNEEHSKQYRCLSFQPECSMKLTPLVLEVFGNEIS

Assay [18] can be described thus: qHTS assay to identify small molecule agonists of the vitamin D receptor (VDR) signaling pathway - cell viability counter screen (AID 743224; active = well fitted curve in the direction sought with a large enough effect in the repeat runs; an effect the other way counts as inactive or inconclusive). A digest of the protocol:
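Cells: VDR-bla, 2,000/well, settled 4 h. Treatment: compounds in DMSO, 16 h, 37C/5% CO2. Readout: CellTiter-Glo luminescence after 30 min RT.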

Assay [19] deals with Vitamin D3 receptor (Homo sapiens) (UniProt P11473). Put plainly: qHTS assay to identify small molecule agonists of the vitamin D receptor (VDR) signaling pathway (AID 743222). Also: % is scaled to controls: 0 for no effect and ±100 for the full control effect. In short, it runs like this: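 Cells carrying a VDR-driven beta-lactamase reporter are seeded at 2,000 per well and rested 4 h. Compounds in DMSO are added for 16 h at 37C, and FRET substrate fluorescence is measured after 2 h at room temperature.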

Bile acid receptor (Homo sapiens), sequence (Q96RI1 whole entry, looked up): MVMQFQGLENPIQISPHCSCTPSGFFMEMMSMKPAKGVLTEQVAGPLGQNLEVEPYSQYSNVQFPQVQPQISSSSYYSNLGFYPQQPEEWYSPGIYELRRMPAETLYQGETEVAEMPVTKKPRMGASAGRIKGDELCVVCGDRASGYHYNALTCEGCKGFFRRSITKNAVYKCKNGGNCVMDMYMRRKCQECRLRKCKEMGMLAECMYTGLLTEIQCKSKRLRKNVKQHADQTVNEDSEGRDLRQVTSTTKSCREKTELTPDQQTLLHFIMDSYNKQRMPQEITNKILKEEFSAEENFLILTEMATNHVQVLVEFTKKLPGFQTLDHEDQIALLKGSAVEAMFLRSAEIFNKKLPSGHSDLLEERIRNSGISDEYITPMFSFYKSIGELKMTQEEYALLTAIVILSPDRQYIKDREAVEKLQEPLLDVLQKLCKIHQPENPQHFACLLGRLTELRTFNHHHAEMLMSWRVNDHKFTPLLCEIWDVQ
Retinoic acid receptor RXR-alpha (Homo sapiens), sequence (P19793 whole entry, looked up): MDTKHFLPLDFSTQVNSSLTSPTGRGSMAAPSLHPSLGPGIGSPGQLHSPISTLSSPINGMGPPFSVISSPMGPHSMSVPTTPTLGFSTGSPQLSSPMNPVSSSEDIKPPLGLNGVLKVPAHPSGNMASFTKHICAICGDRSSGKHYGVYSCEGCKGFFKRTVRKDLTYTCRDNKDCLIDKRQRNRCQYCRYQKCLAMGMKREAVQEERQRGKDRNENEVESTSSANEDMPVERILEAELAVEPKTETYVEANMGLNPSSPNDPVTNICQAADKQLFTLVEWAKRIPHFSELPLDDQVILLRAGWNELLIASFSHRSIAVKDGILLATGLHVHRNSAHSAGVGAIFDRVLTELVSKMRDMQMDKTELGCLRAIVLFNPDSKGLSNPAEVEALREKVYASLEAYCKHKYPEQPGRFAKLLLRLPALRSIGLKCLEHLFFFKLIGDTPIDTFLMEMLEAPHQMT
Peroxisome proliferator-activated receptor delta (Homo sapiens), sequence (Q03181 whole entry, looked up): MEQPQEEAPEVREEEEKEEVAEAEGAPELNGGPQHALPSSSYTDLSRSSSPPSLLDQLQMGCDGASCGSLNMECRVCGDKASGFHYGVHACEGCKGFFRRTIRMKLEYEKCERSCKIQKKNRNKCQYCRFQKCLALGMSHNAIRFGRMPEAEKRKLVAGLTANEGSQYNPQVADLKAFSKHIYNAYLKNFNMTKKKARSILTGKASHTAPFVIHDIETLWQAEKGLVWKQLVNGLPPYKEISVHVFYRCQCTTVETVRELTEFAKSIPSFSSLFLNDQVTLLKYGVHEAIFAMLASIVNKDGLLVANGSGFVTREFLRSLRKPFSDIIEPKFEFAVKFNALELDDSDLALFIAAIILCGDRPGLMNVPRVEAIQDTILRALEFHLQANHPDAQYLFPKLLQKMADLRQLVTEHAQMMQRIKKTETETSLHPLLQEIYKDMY

With `Cc1cc(C(C)(C)C)cc(C)c1CC1=NCCN1`, the Potency result in assay [1], in assay [2], in assay [3], in [4], in assay [5] and in assay [6] was “inactive” in each case. For the same compound, the Potency result in assay [7], in assay [8], in assay [9], in assay [10], in assay [11] and in [12] was “inactive” throughout. In addition, the Potency result in [13], in assay [14] and in [15] was “inactive” each time.
With `Cc1cc(C(C)(C)C)c(O)c(C)c1Cn1c(=O)n(Cc2c(C)cc(C(C)(C)C)c(O)c2C)c(=O)n(Cc2c(C)cc(C(C)(C)C)c(O)c2C)c1=O`, the Potency entry in assay [2], in assay [3], in assay [16], in assay [6], in assay [17] and in assay [18] was “inactive” each time. For the same compound, the Potency result in assay [9], in assay [10], in [12], in assay [13], in assay [14] and in assay [15] was “inactive” throughout. Besides, the Potency in assay [4] is 19.5 µM (active); in assay [8], 12.3 µM (active).
In the case of `C[C@@H](O)[C@H](N)C(=O)O`, the Potency result in assay [1], in assay [2], in assay [16], in assay [4], in [5] and in assay [6] was “inactive” in each case. Besides, the Potency entry in [7], in assay [8], in assay [9] and in assay [10] was “inactive” throughout. For the same compound, the activity, negative = cytotoxicity in [11] is -0.243% [at 19 µM]. Also, the activation is -7.74% [at 15.8 µM] in assay [14] and 0.146% [at 15.8 µM] in [15].
For `Nc1nc2c(ncn2COCCO)c(=O)[nH]1`, the Potency entry in assay [1], in assay [2], in assay [3], in [16], in assay [4] and in [5] was “inactive” in each case. Further, the Potency result in [6], in assay [7], in [9], in assay [10], in assay [12] and in [14] was “inactive” in each case. Besides, the Potency result in assay [15] is “inactive”.
For `Cc1nc(-c2ccc(Cl)cc2)oc1COC(C)(C)C(=O)O`, the Potency entry in [1], in [3], in assay [4], in [5], in [6] and in [7] was “inactive” throughout. In addition, the Potency result in assay [19], in [17], in assay [18], in [8], in [9] and in [10] was “inactive” each time. For the same compound, the Potency result in [12], in assay [13], in [14] and in assay [15] was “inactive” throughout.
Consider `Cc1ccc(C(C)C)cc2c(C)ccc1-2`, for which the Potency entry in assay [1], in assay [3], in assay [4], in assay [5], in assay [6] and in assay [7] was “inactive” each time. The Potency result in assay [19], in assay [17], in [18], in assay [8], in [9] and in [10] was “inactive” in each case. Further, the Potency result in assay [14] and in assay [15] was “inactive” each time.
On to `O=C(c1ccc(O)c(O)c1)c1ccc(O)cc1O`, for which the Potency result in [3], in [5], in assay [18], in assay [8], in [9] and in [10] was “inactive” throughout. Also, the Potency result in [11] and in assay [14] was “inactive” throughout. Further, the Potency in [12] was 21.6 µM (active).
For the compound `CC(C)=CCNc1ncnc2c1ncn2[C@@H]1O[C@H](CO)[C@@H](O)[C@H]1O`, the Potency entry in [2], in assay [16], in assay [6], in assay [17] and in assay [14] was “inactive” in each case. Also, the Potency in [9] is 8.49 µM (active); in [10] it was 13.4 µM (active); in [12], 13.3 µM (active); in assay [13], 6.01 µM (active).
On to `Cc1c(C)c2c(c(C)c1OC(=O)c1cccnc1)CC[C@@](C)(CCC[C@H](C)CCC[C@H](C)CCCC(C)C)O2`, for which the Potency entry in assay [1], in [2], in assay [16], in [5], in assay [17] and in assay [8] was “inactive” in each case. For the same compound, the Potency entry in assay [9], in [10], in assay [11], in assay [13], in assay [14] and in assay [15] was “inactive” in each case.
Turning to `CC(C)OC(=O)C(O)(CC(=O)O)CC(=O)O`, the Potency entry in [1], in [2], in [3], in assay [4], in assay [5] and in assay [6] was “inactive” throughout. The Potency result in [19], in [17], in [8], in [9], in assay [10] and in assay [11] was “inactive” throughout. The Potency entry in [13] and in [14] was “inactive” in each case. For the same compound, the Potency in assay [15] is 21.9 µM (active).
